The record followed here is publication PMC7862700, “An all-to-all approach to the identification of sequence-specific readers for epigenetic DNA modifications on cytosine”.

Holding throughout (assay): DAPPL (digital affinity profiling via proximity ligation, sequencing); 10 mM Tris-HCl pH 7.5, 50 mM NaCl, 1 mM DTT, 4% glycerol, room temperature, 30 min; GST-TFs on glutathione beads, 16-mer random dsDNA library, 0.1% formaldehyde crosslink after washing; high values mean tight binding
Experiment [1] addresses T1, FEV (Homo sapiens, UniProt Q99581 1-238).
T1 sequence: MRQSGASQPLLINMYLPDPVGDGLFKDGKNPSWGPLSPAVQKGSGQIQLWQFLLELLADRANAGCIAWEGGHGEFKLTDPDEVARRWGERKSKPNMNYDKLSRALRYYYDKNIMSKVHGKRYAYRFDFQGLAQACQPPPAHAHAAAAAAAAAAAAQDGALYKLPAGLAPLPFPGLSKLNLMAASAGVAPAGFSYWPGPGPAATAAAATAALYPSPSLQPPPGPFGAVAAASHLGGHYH
The settings on record: protein: recombinant; tags: N-terminal GST; dsDNA, one strand shown. Summed up: (§1)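 Human transcription factors were made in yeast as GST fusions, captured on glutathione beads and barcoded with DNA. With a tag-only sample included, the pool was incubated with 200 nmole of a random double-stranded 16-mer DNA library in Tris/NaCl/DTT/glycerol buffer at room temperature for 30 min, then crosslinked with 0.1% formaldehyde after washing, ligated by proximity, amplified and sequenced. For binding signal, each hexamer's read frequency for a factor is divided by its frequency for the tag-only sample.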

Experiment [2] addresses ETV5 (Homo sapiens, UniProt P41161 1-510). The note with it: protein: recombinant; tags: N-terminal GST; dsDNA, one strand shown. The gist of the method: as §1
For experiment [3], the target named is HSF1 (Homo sapiens, UniProt Q00613 1-529). The note with it: protein: recombinant; tags: N-terminal GST; chain copies: 3; dsDNA, one strand shown. Summed up:
as §1

Experiment [4] addresses T2, SPIC (Homo sapiens, UniProt Q8N5J4 1-248).
T2 sequence: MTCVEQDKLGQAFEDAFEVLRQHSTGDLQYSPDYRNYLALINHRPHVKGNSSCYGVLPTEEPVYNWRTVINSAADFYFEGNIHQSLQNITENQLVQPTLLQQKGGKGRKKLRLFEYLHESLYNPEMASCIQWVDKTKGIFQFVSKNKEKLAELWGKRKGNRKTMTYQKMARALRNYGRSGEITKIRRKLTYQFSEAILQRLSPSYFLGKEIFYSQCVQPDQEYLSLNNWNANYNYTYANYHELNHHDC
The note with it: protein: recombinant; tags: N-terminal GST; dsDNA, one strand shown. The gist of the method:
as §1

Experiment [5] has as its target ELF4 (Homo sapiens, UniProt Q99607 1-663). The settings on record: protein: recombinant; tags: N-terminal GST; dsDNA, one strand shown. Summed up: as §1
In experiment [6] the target is T3, ELK4 (Homo sapiens, UniProt P28324-2 1-405).
T3 sequence: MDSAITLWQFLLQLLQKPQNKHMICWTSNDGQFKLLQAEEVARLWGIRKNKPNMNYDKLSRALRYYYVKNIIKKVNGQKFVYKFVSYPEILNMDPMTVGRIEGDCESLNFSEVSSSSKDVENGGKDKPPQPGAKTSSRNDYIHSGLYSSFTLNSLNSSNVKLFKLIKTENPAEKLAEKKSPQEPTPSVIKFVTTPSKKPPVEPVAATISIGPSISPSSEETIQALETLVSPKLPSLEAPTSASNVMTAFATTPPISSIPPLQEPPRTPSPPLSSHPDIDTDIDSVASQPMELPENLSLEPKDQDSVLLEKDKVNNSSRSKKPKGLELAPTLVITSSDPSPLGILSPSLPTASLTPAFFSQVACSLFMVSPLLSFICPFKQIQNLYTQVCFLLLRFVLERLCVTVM
The note with it: protein: recombinant; tags: N-terminal GST; dsDNA, one strand shown. Summed up:
as §1

Experiment [7] has as its target T4, ETV2 (Homo sapiens, UniProt O00321 1-342).
T4 sequence: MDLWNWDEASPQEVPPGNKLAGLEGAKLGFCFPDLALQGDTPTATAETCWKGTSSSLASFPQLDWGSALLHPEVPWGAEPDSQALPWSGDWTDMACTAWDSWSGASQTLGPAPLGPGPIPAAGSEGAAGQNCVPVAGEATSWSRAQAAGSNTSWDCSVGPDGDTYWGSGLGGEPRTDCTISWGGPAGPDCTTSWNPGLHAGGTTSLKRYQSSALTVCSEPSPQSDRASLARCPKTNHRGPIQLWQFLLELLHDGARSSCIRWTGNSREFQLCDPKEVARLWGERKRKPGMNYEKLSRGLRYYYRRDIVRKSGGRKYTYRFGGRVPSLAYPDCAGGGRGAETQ
The note with it: protein: recombinant; tags: N-terminal GST; dsDNA, one strand shown. The gist of the method: as §1

The target in experiment [8] is T5, ELF3 (Homo sapiens, UniProt P78545 1-371).
T5 sequence: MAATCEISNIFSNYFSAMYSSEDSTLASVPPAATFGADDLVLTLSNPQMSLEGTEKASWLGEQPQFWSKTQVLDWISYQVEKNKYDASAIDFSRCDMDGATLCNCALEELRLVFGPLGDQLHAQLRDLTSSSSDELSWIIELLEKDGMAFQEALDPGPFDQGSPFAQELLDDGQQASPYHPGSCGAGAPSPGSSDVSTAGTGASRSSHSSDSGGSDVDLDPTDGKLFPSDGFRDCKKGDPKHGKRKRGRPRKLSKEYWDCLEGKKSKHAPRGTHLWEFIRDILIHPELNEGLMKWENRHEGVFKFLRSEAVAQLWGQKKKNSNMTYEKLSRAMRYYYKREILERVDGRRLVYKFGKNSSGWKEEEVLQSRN
The note with it: protein: recombinant; tags: N-terminal GST; dsDNA, one strand shown. The gist of the method:
as §1

For experiment [9], the target named is CRX (Homo sapiens, UniProt O43186 1-299). The settings on record: protein: recombinant; tags: N-terminal GST; dsDNA, one strand shown. The gist of the method:
as §1

The target of experiment [10] is ETV1 (Homo sapiens, UniProt P50549 1-477). The note with it: protein: recombinant; tags: N-terminal GST; dsDNA, one strand shown. The gist of the method:
as §1

ETV5, sequence (P41161 whole entry): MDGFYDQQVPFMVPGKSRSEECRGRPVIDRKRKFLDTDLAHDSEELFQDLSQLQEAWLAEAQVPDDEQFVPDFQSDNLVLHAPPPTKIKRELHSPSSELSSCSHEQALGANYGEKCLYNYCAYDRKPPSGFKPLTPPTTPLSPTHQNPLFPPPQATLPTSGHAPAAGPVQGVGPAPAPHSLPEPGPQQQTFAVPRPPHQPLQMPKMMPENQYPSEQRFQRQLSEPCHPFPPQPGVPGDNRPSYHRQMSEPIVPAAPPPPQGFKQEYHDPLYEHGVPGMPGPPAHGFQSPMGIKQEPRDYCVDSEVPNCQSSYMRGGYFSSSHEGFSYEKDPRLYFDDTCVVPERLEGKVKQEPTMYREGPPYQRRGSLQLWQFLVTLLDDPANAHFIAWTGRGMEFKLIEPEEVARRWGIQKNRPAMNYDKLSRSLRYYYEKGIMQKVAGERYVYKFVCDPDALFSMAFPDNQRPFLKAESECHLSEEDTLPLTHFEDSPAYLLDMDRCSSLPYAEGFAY
CRX, sequence (O43186 whole entry): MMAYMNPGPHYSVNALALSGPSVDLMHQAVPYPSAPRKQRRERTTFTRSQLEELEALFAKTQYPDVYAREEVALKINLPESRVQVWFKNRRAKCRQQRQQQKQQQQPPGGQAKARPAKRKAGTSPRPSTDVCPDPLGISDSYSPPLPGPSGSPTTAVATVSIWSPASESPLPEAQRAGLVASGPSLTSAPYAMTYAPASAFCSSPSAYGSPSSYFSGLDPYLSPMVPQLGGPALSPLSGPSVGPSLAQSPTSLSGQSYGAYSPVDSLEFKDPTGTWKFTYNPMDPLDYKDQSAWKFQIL
HSF1, sequence (Q00613 whole entry): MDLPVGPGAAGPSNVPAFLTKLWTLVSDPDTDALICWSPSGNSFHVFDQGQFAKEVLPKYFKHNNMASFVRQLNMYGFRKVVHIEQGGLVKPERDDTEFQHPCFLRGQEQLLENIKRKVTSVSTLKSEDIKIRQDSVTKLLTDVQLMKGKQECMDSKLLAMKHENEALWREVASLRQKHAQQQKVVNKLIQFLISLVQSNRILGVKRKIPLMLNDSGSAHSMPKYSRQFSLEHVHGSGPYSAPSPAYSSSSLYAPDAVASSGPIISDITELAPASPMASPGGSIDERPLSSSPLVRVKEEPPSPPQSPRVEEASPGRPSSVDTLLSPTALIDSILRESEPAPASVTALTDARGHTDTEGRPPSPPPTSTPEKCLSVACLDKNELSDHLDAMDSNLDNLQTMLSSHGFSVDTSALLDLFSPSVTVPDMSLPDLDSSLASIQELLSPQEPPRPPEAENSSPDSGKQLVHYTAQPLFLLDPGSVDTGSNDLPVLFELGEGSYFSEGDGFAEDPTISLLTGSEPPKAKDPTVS
ETV1, sequence (P50549 whole entry): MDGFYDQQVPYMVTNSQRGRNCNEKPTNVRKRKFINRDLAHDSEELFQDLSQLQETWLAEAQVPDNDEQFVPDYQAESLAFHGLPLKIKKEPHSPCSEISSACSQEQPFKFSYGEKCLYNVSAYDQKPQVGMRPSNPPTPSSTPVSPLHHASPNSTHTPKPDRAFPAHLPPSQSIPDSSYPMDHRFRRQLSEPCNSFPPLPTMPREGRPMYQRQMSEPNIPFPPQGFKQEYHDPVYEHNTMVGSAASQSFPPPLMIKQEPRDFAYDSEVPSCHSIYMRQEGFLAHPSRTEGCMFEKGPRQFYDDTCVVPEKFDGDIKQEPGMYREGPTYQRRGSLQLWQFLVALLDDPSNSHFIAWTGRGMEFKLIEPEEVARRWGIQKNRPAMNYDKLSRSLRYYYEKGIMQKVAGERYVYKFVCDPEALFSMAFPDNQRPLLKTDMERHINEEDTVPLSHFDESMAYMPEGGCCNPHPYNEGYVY
ELF4, sequence (Q99607 whole entry): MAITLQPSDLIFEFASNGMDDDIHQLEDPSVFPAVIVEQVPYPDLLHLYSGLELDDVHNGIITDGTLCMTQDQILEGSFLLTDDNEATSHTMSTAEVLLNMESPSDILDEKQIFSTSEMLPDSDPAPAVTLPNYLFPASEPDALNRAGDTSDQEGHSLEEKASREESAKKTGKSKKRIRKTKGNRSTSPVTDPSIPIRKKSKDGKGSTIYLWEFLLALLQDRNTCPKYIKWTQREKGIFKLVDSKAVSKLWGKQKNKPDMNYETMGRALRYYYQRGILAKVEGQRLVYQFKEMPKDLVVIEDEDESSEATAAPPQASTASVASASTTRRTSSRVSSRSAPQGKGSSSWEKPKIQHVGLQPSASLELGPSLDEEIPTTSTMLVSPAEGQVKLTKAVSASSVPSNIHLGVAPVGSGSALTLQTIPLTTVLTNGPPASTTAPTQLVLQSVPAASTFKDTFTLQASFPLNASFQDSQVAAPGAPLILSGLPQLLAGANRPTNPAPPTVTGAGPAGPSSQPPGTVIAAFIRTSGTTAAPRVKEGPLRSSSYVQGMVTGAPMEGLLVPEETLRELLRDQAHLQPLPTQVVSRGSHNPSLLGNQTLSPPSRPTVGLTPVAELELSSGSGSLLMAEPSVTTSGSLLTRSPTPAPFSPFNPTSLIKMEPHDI

In the case of CTCGTA, the binding signal in [1] is 1.33 fold enrichment (6-mer frequency, TF over GST control); in [2] it was 1.29 fold enrichment (6-mer frequency, TF over GST control); in experiment [3] it was 1.77 fold enrichment (6-mer frequency, TF over GST control); in experiment [4], 1.25 fold enrichment (6-mer frequency, TF over GST control); in experiment [5], 1.35 fold enrichment (6-mer frequency, TF over GST control); in experiment [6] it was 1.16 fold enrichment (6-mer frequency, TF over GST control). Also, the binding signal was 1.44 fold enrichment (6-mer frequency, TF over GST control) in experiment [7]; 1.39 fold enrichment (6-mer frequency, TF over GST control) in [8]; 1.38 fold enrichment (6-mer frequency, TF over GST control) in experiment [9]; 1.35 fold enrichment (6-mer frequency, TF over GST control) in [10].

As for TATATG, the binding signal in experiment [1] was 1.33 fold enrichment (6-mer frequency, TF over GST control); in experiment [2], 1.34 fold enrichment (6-mer frequency, TF over GST control); in experiment [3], 1.28 fold enrichment (6-mer frequency, TF over GST control); in experiment [4], 1.47 fold enrichment (6-mer frequency, TF over GST control); in experiment [5], 1.31 fold enrichment (6-mer frequency, TF over GST control); in experiment [6] it was 1.65 fold enrichment (6-mer frequency, TF over GST control). Moreover, the binding signal in experiment [7] was 1.25 fold enrichment (6-mer frequency, TF over GST control); in experiment [8], 1.46 fold enrichment (6-mer frequency, TF over GST control); in experiment [9], 1.44 fold enrichment (6-mer frequency, TF over GST control); in experiment [10] it was 1.33 fold enrichment (6-mer frequency, TF over GST control).

As for TTTCCT, the binding signal was 2.34 fold enrichment (6-mer frequency, TF over GST control) in [1]; 2.73 fold enrichment (6-mer frequency, TF over GST control) in experiment [2]; 1.73 fold enrichment (6-mer frequency, TF over GST control) in experiment [3]; 2.42 fold enrichment (6-mer frequency, TF over GST control) in [4]; 2.19 fold enrichment (6-mer frequency, TF over GST control) in experiment [5]; 2.04 fold enrichment (6-mer frequency, TF over GST control) in [6]. For the same sequence, the binding signal in experiment [7] is 2.49 fold enrichment (6-mer frequency, TF over GST control); in [8], 2.44 fold enrichment (6-mer frequency, TF over GST control); in experiment [9] it was 1.56 fold enrichment (6-mer frequency, TF over GST control); in [10], 2.43 fold enrichment (6-mer frequency, TF over GST control).

TACGCC: the binding signal in experiment [1] is 1.25 fold enrichment (6-mer frequency, TF over GST control); in [2], 1.26 fold enrichment (6-mer frequency, TF over GST control); in experiment [3], 1.17 fold enrichment (6-mer frequency, TF over GST control); in [4] it was 1.32 fold enrichment (6-mer frequency, TF over GST control); in experiment [5], 1.29 fold enrichment (6-mer frequency, TF over GST control); in [6] it was 1.24 fold enrichment (6-mer frequency, TF over GST control). Besides, the binding signal in experiment [7] is 1.02 fold enrichment (6-mer frequency, TF over GST control); in experiment [8], 1.14 fold enrichment (6-mer frequency, TF over GST control); in experiment [9] it was 1.2 fold enrichment (6-mer frequency, TF over GST control); in [10] it was 1.22 fold enrichment (6-mer frequency, TF over GST control).

As to TATAGC, the binding signal in experiment [1] was 1.19 fold enrichment (6-mer frequency, TF over GST control); in experiment [2], 1.37 fold enrichment (6-mer frequency, TF over GST control); in experiment [3], 1.17 fold enrichment (6-mer frequency, TF over GST control); in [4], 1.31 fold enrichment (6-mer frequency, TF over GST control); in experiment [5] it was 1.15 fold enrichment (6-mer frequency, TF over GST control); in experiment [6], 1.29 fold enrichment (6-mer frequency, TF over GST control). Further, the binding signal in [7] is 1.13 fold enrichment (6-mer frequency, TF over GST control); in experiment [8], 1.27 fold enrichment (6-mer frequency, TF over GST control); in experiment [9], 1.44 fold enrichment (6-mer frequency, TF over GST control); in [10], 1.13 fold enrichment (6-mer frequency, TF over GST control).

On to CTCCCT, for which the binding signal in [1] is 1.44 fold enrichment (6-mer frequency, TF over GST control); in experiment [2] it was 1.73 fold enrichment (6-mer frequency, TF over GST control); in experiment [3], 1.32 fold enrichment (6-mer frequency, TF over GST control); in [4], 1.38 fold enrichment (6-mer frequency, TF over GST control); in [5], 1.59 fold enrichment (6-mer frequency, TF over GST control); in experiment [6], 1.41 fold enrichment (6-mer frequency, TF over GST control). For the same sequence, the binding signal was 1.51 fold enrichment (6-mer frequency, TF over GST control) in experiment [7]; 1.48 fold enrichment (6-mer frequency, TF over GST control) in experiment [8]; 1.36 fold enrichment (6-mer frequency, TF over GST control) in [9]; 1.44 fold enrichment (6-mer frequency, TF over GST control) in [10].

TTTCCA: the binding signal in [1] is 1.34 fold enrichment (6-mer frequency, TF over GST control); in [2] it was 1.28 fold enrichment (6-mer frequency, TF over GST control); in experiment [3], 2.18 fold enrichment (6-mer frequency, TF over GST control); in [4], 1.18 fold enrichment (6-mer frequency, TF over GST control); in experiment [5], 1.39 fold enrichment (6-mer frequency, TF over GST control); in experiment [6] it was 1.39 fold enrichment (6-mer frequency, TF over GST control). Moreover, the binding signal in experiment [7] was 1.22 fold enrichment (6-mer frequency, TF over GST control); in experiment [8], 1.19 fold enrichment (6-mer frequency, TF over GST control); in experiment [9], 1.61 fold enrichment (6-mer frequency, TF over GST control); in [10], 1.22 fold enrichment (6-mer frequency, TF over GST control).

In the case of TTAATC, the binding signal in experiment [1] was 1.19 fold enrichment (6-mer frequency, TF over GST control); in [2] it was 1.23 fold enrichment (6-mer frequency, TF over GST control); in [3], 3.29 fold enrichment (6-mer frequency, TF over GST control); in [4], 1.19 fold enrichment (6-mer frequency, TF over GST control); in [5], 1.26 fold enrichment (6-mer frequency, TF over GST control); in experiment [6], 1.43 fold enrichment (6-mer frequency, TF over GST control). For the same sequence, the binding signal in [7] is 1.13 fold enrichment (6-mer frequency, TF over GST control); in experiment [8], 1.27 fold enrichment (6-mer frequency, TF over GST control); in experiment [9], 6.11 fold enrichment (6-mer frequency, TF over GST control); in experiment [10] it was 1.33 fold enrichment (6-mer frequency, TF over GST control).
